Consider 44 sequences from PMC7819943, “Rice protein-binding microarrays: a tool to detect cis-acting elements near promoter regions in rice”.

The full ranking holds about 35,000 sequences; the median of “fluorescence intensity (a.u.)” is about 10,000, and the highest 2% start at about 52,000. This is one part of a sample in which the highest values are shown more often than they occur.

This experiment has as its target T1, OsWOX13 (Oryza sativa, UniProt Q5QMM3 1-267).
T1 sequence: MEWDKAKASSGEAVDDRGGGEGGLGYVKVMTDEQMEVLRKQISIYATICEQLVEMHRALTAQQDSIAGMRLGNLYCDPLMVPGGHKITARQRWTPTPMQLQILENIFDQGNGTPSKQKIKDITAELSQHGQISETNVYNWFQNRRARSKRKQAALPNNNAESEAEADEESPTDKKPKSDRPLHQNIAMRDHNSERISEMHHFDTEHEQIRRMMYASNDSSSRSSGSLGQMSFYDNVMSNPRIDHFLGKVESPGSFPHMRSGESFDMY
In words: protein-binding microarray (RPBM); PBS, 2% BSA, 51.3 ng/ul salmon testes DNA, 50 uM zinc acetate, 200 nM TF, 25 C, 1 h; high values mean tight binding. Conditions: protein: recombinant; tags: N-terminal polyhistidine and DsRed monomer fusion (pET32a); label: CyDye5-dUTP incorporated in the synthesized complementary strand; 3' TTTTT single-stranded linker to array surface; dsDNA, one strand shown. Put shortly:
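Ni–NTA purification followed expression in E. coli BL21-CodonPlus of transcription factors fused N-terminally to a polyhistidine tag and DsRed. At 200 nM in PBS with 2% BSA, salmon testes DNA and 50 µM zinc acetate, the protein was incubated for 1 h at 25 °C with a custom Agilent array that had been primer-extended with Cy5-dUTP and blocked with 2% BSA. After washing, the array was read on an Axon 4000B scanner. The binding signal is per-feature fluorescence intensity in arbitrary units.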
On to “CGTAATTGTTTAGTTGCAAAAGGATAAGCACCAAACCAAACGGAGTCACCTAGTGCAG”, for which the binding signal is 12400 fluorescence intensity (a.u.). To “AATATTGATGCTTAAATTTCTTTCGAAGATCCTATGGAAGCGGAGTCACCTAGTGCAG” belongs 3840 fluorescence intensity (a.u.); to “AAAATTGACTAGAGTGCTCTCACAAAATAAACTAGAGAGACGGAGTCACCTAGTGCAG”, 7000 fluorescence intensity (a.u.).

For “GAATAATTACCGAAAAGGCAATTAATTAGTGACAGGGAGTCGGAGTCACCTAGTGCAG”, the binding signal was 26200 fluorescence intensity (a.u.).

Regarding “ATTAATTTGACCAACTTCATTCAACATGTAACATGGTCTCCGGAGTCACCTAGTGCAG”, the binding signal was 16600 fluorescence intensity (a.u.). To “GATAATTGACAAGATTGAACCATATGTGATGTATTATTTCCGGAGTCACCTAGTGCAG” belongs 53200 fluorescence intensity (a.u.); to “ATTTGATTGTATATTGTACTAGTGCTACTACTACGTGGAGCGGAGTCACCTAGTGCAG”, 60400 fluorescence intensity (a.u.). For the sequence “ATGATGATTGTTAGTGGATGATGATGTGTCATCTTGTTAACGGAGTCACCTAGTGCAG”, the binding signal is 38400 fluorescence intensity (a.u.).

As to “ATCAATTTTAAAATTAAATTTTAATTTTAAATTTTGAATTCGGAGTCACCTAGTGCAG”, the binding signal is 26900 fluorescence intensity (a.u.).

For “ATGATTAGAGAGAATGGGTTTAGTTATTTGTTGATCCACACGGAGTCACCTAGTGCAG”, the binding signal is 29400 fluorescence intensity (a.u.). Turning to “TCTAACTGTGGATAATATCTGACAGGAAATTTGATATCAACGGAGTCACCTAGTGCAG”, the binding signal is 6210 fluorescence intensity (a.u.). As for “CTGATTAATTGCCAGTAATTTGATTTCAACCTTACGTGTACGGAGTCACCTAGTGCAG”, the binding signal is 53000 fluorescence intensity (a.u.). To “GTTCGCGTGATTAATCAAAGCCTATTCCTTGTCACTATGACGGAGTCACCTAGTGCAG” belongs 12400 fluorescence intensity (a.u.); to “TTGAATGACTACGAATTTGTTTAAATATTTGCATTCCATCCGGAGTCACCTAGTGCAG”, 7180 fluorescence intensity (a.u.). To “TGGGCCTGATTAACATGTGCTGTAGAATCGTACAACTGTGCGGAGTCACCTAGTGCAG” belongs 7530 fluorescence intensity (a.u.); to “CTAATTTAAATTTGTCTCTTTTCTACCCTCAACCATCATTCGGAGTCACCTAGTGCAG”, 27200 fluorescence intensity (a.u.); to “TGTGATTAGTTCTAATTTAATATAGCAAGAACTAGTGGATCGGAGTCACCTAGTGCAG”, 53800 fluorescence intensity (a.u.). In the case of “GCAGTCCATTAACACGTGATTAATTAAGTATTAGTTAATTCGGAGTCACCTAGTGCAG”, the binding signal is 21800 fluorescence intensity (a.u.).

In the case of “ATTAATGATTGATAGTCAGTCACTTAGCCATGTTATTTTGCGGAGTCACCTAGTGCAG”, the binding signal is 65500 fluorescence intensity (a.u.). To “ATACTGCTGTAACATTTGATTGGATTGAAAGGATATCGCTCGGAGTCACCTAGTGCAG” belongs 20500 fluorescence intensity (a.u.).

Consider “AGCAAAATTAACACCGCAATTTGAGCCGGTTACTTCTTTCCGGAGTCACCTAGTGCAG”, for which the binding signal is 4830 fluorescence intensity (a.u.). On to “TGTTACATATAATGAAATTAATTTGGTATTGTAGATGTTGCGGAGTCACCTAGTGCAG”, for which the binding signal was 13600 fluorescence intensity (a.u.). In the case of “TCTAAACTAATCTAATCTAGCAACGCGATTTAGCCGATACCGGAGTCACCTAGTGCAG”, the binding signal is 9190 fluorescence intensity (a.u.).

As for “GCCCTTGATTTCTGACTAGATTTGTGTTATTCTACTTACACGGAGTCACCTAGTGCAG”, the binding signal is 27200 fluorescence intensity (a.u.). To “ACTTGATTGAAATCGAAGCATCTGTTTTCGCGTGTTTGAGCGGAGTCACCTAGTGCAG” belongs 59900 fluorescence intensity (a.u.); to “TTTCATGTAAATTAACACGAGCCTGAATCCTCCGTTGAAGCGGAGTCACCTAGTGCAG”, 3750 fluorescence intensity (a.u.); to “AATTAATAATTGCAATAGTTAGGTTATGAAGACTTCAGAGCGGAGTCACCTAGTGCAG”, 15300 fluorescence intensity (a.u.). To “TTGGGTGGCAATTATTAATCAGTCATGTCATTCAACTAGACGGAGTCACCTAGTGCAG” belongs 11700 fluorescence intensity (a.u.). To “TGGAGAGTTTTGATTGGTTGGGAAGAGAATGTTGATAGAGCGGAGTCACCTAGTGCAG” belongs 20200 fluorescence intensity (a.u.). Regarding “TTGATTGTGAATTTATAATGTTTGGATATAATGATTACTTCGGAGTCACCTAGTGCAG”, the binding signal is 34500 fluorescence intensity (a.u.). For the sequence “AATAATTAAATTTGATATAATAAATTAATATGTGATATGTCGGAGTCACCTAGTGCAG”, the binding signal is 35700 fluorescence intensity (a.u.). Regarding “GGTAATAGAGAGACCACTAATAAAGATTGTTGTACCTGTGCGGAGTCACCTAGTGCAG”, the binding signal is 3690 fluorescence intensity (a.u.). Turning to “TTAAATAAATTACTTTTAAATTAATAAAATGTTTGAATATCGGAGTCACCTAGTGCAG”, the binding signal is 5500 fluorescence intensity (a.u.). “AAACATTAATTTGTTTTATAATATATTATAAATGACTATACGGAGTCACCTAGTGCAG”: the binding signal was 15500 fluorescence intensity (a.u.). In the case of “ATGACTATTTTCACCTATAATTATAAGTTATGGAACAATACGGAGTCACCTAGTGCAG”, the binding signal was 4820 fluorescence intensity (a.u.). For the sequence “TAATATTATATTTAATTTGCATTATTTTAAATATAGTACCCGGAGTCACCTAGTGCAG”, the binding signal is 3730 fluorescence intensity (a.u.).

Consider “ACGTAATTATAATTATTTTATTGTGAGTTGTTTTATTACTCGGAGTCACCTAGTGCAG”, for which the binding signal was 26500 fluorescence intensity (a.u.). For the sequence “ATGATGATTGACTTATGTGAATATATTGTCTATATATGCACGGAGTCACCTAGTGCAG”, the binding signal was 60300 fluorescence intensity (a.u.). To “GTAGATCAATTTCCTTAACCGAATATAGCAAGAATCCGACCGGAGTCACCTAGTGCAG” belongs 3270 fluorescence intensity (a.u.); to “TAGAATTGATGATACTAGCTATAACTTCCGAGTGAGCACACGGAGTCACCTAGTGCAG”, 16900 fluorescence intensity (a.u.). To “TGGTGTAGGGTTATGATTGGATGAGTAGTGGAGGTAGGTACGGAGTCACCTAGTGCAG” belongs 8550 fluorescence intensity (a.u.); to “GTGTAATTACACTACGATTGTACTGTAATTACATCTGTCACGGAGTCACCTAGTGCAG”, 29900 fluorescence intensity (a.u.). To “TAAATTGACATGATTAATTGAAACCACGCCATTCAGCAATCGGAGTCACCTAGTGCAG” belongs 65500 fluorescence intensity (a.u.); to “CTCTCTCCTTGGCCTCTTCCTCCCTGGTCGGTAGCGCAGCCGGAGTCACCTAGTGCAG”, 59600 fluorescence intensity (a.u.).
